# PAX8 reporter – PAX8 transcriptional activity inhibition | RMG-I TPO-luciferase reporter, SteadyGlo, 24 h | inhibition, % at 12.6 µM | 360,000 compounds, 1.2% hits;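 active = mean replicate inhibition at least 60% with every replicate also reaching 60%; inconclusive = only one of the two criteria is met; inactive = mean below 60% and not all replicates reaching 60%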;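 note: luciferase light reporting Pax8 driven TPO promoter activity; plate controls were median of neutral control wells for no effect and mitoxantrone controls for full effect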
# EWS-Fli block – blocks EWS/Fli oncoprotein-driven transcription | A673 NR0B1-luciferase reporter, viability-normalised | inhibition, % at 12.6 µM | 350,000 compounds, 0.67% hits | AID 651661;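 active = mean inhibition of at least 50% after viability correction, with every replicate also passing that limit; inconclusive = mean reaches 50% but only one of two replicates passes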;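 note: firefly luciferase signal divided by Alamar Blue viability fluorescence both relative to DMSO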
# MITF TRPM1 HTS – increases MITF-driven TRPM1 promoter luciferase signal; SK-MEL-5 TRPM1-promoter luciferase, 24 h; % of positive control, neutral wells = 0; activation, % at 12.5 µM; 300,000 compounds, 0.75% hits; AID 588334;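 active = mean activation of at least 80% with every replicate also reaching 80%; inconclusive = mean reaches 80% but some replicate falls short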;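 note: 0% = neutral control wells and 100% = parthenolide positive control wells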
# esBAF inh – blocks esBAF chromatin remodeling in mouse ES cells; 350,000 compounds, 2% hits; Bmi1-luciferase knock-in reporter, 24 h; 100% = twice the neutral-well signal; AID 602393; reporter increase, % at 12.5 µM; in the data active = activation above about 40%; inconclusive = no clear call, values can overlap the other calls;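 note: 0% = median of the plate's neutral control wells and 100% = double that signal; a rise in the Bmi1 reporter signal indicates esBAF inhibition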
# MITF TRPM1 inh – reduces MITF-dependent TRPM1 promoter luciferase signal. SK-MEL-5 TRPM1 promoter luciferase, 24 h. inhibition, % at 12.5 µM. 330,000 compounds, 0.83% hits. AID 488899;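 active = mean inhibition across replicates of 60% or more, whatever share of single replicates reaches that level; inconclusive = some that reach 60%, reason not given; inactive = mean inhibition across replicates below 60%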
# Wnt act – Wnt/beta-catenin pathway activation; Wnt/beta-catenin reporter cell assay, activator, plate reader; activation, % at 9.35 µM; 300,000 compounds, 1.2% hits; AID 743398; in the data active = activation above about 30%, passing the limit was not always enough; inconclusive = no clear call, values can overlap the other calls;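 note: 0% = neutral control wells and 100% = positive control wells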
# DNA binding – DNA binding small molecules; shares compounds with EWS-Fli block; salmon sperm DNA acridine orange fluorescence polarization; AC35, µM (highest dose often 68 µM), for inactives: at the top dose activity change, negative = DNA binding; 640 compounds, 2% hits; AID 720586;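 active = fitted curve reaches a 35% signal fall AC35 below twice the sample's top valid tested dose, actives reach about 48 µM in these data; inactive = the rest, including activity in the rising direction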;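 note: lower polarization ratio signals compound binding to DNA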
# An asterisk follows results filed as active; ? = inconclusive; nt = no result given; [ ] = dose if it differs, or a comment. Sampled rows, rich in hits. Any-hit rate of the full collection: about 4%.
SMILES,PAX8 reporter,EWS-Fli block,MITF TRPM1 HTS,esBAF inh,MITF TRPM1 inh,Wnt act,DNA binding
COc1ccc(S(=O)(=O)Nc2ccc3c(c2)CC(=O)N([C@@H](C)CO)C[C@@H](C)[C@H](CN(C)Cc2ccc(Cl)c(Cl)c2)O3)cc1,32,0,nt,2,nt,nt,nt
O=C(CCCN1C(=O)/C(=C/c2ccccc2Cl)SC1=S)NNC(=O)c1ccc(Cl)cc1,25,74*,-38,nt,37,0,5%
OC[C@H]1[C@@H](c2ccc(C#CC3CCCC3)cc2)[C@@H]2CN(CCC(F)(F)F)CCCCN12,24,52*,nt,1,nt,nt,-9%
Cc1cccc(NC(=S)NC(=O)c2ccc(-c3ccccc3)cc2)n1,-96,-97,32,28,-28,20,nt
COc1ccc(S(=O)(=O)Nc2ccc3c(c2)C(=O)N([C@H](C)CO)C[C@@H](C)[C@@H](CN(C)Cc2ccc(C(=O)Nc4ccccc4N)cc2)O3)cc1,nt,56*,nt,-24,nt,nt,-1%
Nc1ccc2c(c1)OC1(CCCC1)O2,31,68*,-61,-54,62*,-5,-5%
C[C@H](CO)N1C[C@H](C)[C@@H](CN(C)CC2CCCCC2)OCCCC[C@H](C)Oc2ccc(NC(=O)Nc3ccc(F)cc3)cc2C1=O,21,-1,nt,-6,nt,nt,nt
CCCC#Cc1cnc2c(c1)C(=O)N([C@@H](C)CO)C[C@H](C)[C@@H](CN(C)C)O2,nt,-10,nt,-4,nt,nt,nt
Cc1ccc2nc(-c3ccccc3)nn2c1,nt,72*,-41,-70,42,-1,-12%
Cc1ccc2oc(/N=C(\N)NC(=O)C(C)(C)C)nc2c1,29,85*,nt,nt,72*,-23,-6%
COc1ccc(-c2ccc3c(c2)[C@H]2[C@H](CCN2C(=O)C2CCC2)[C@H](CO)N3C)cc1,5,-4,nt,nt,nt,nt,nt
CCOc1ccc2nc(SCC(=O)N3CCCCCC3)c(C#N)cc2c1,nt,nt,nt,2,3,nt,nt
O=C(O)c1ccc(N/N=C/c2cc(Br)cs2)cc1,26,65*,-13,-4,11,3,-3%
Nc1ccc2oc(-c3cc(Br)ccc3Cl)nc2c1,nt,54*,-50,-43,49,0,-7%
CCCNC(=O)N[C@@H]1CC[C@H](CCn2cc(C3CCCCC3)nn2)O[C@H]1CO,-2,-6,nt,-3,nt,nt,nt
Cc1nn(Cc2ccccc2Cl)c2sc(C(=O)Nc3ccccc3N3CCOCC3)cc12,43,50*,-4,nt,11,nt,-12%
CN1CCN(C(=O)C[C@H]2CC[C@H]3[C@@H](COC[C@H](O)CN3Cc3cccc(Cl)c3)O2)CC1,-3,-1,nt,0,nt,nt,nt
O=C(NC1CCCC1)N1CCCCN2[C@@H](CO)[C@@H](c3ccc(/C=C/c4ccccc4)cc3)[C@@H]2C1,104*,73*,nt,-3,nt,nt,9%
CCCNC(=O)N1[C@H](C#N)[C@H](c2ccc(C#Cc3ccc(F)cc3)cc2)[C@H]1CO,52,71*,nt,-56,nt,nt,3%
COc1ccc2c3c([nH]c2c1)[C@H](CO)N(C(C)=O)CC31CCN(C(=O)CN2CCOCC2)CC1,nt,-10,nt,nt,nt,nt,nt
O=C(Nc1cc2nn(-c3ccccc3)nc2cc1Cl)c1ccco1,nt,nt,25,?,-28,5,nt
COCC(=O)Nc1ccc2c(c1)[C@@H]1C[C@@H](CC(=O)NCc3ccc(-c4ccccc4)cc3)O[C@@H](CO)[C@@H]1O2,42,60*,nt,-6,nt,nt,6%
O=C(CN1CCOCC1)N[C@@H]1CC[C@H](CCNC(=O)C2CCCCC2)O[C@@H]1CO,2,-3,nt,4,nt,nt,nt
COc1ccc(NC(=O)N(C)C[C@@H]2Oc3ccc(NC(=O)CCC(F)(F)F)cc3C(=O)N([C@@H](C)CO)C[C@@H]2C)cc1,-7,-9,nt,-5,nt,nt,nt
C[C@@H]1CN([C@H](C)CO)C(=O)c2cc(NC(=O)CCCCCC(=O)Nc3ccccc3N)ccc2O[C@H]1CN(C)S(=O)(=O)c1ccc(Cl)cc1,nt,52*,nt,-3,nt,nt,-9%
SMILES,PAX8 reporter,EWS-Fli block,MITF TRPM1 HTS,esBAF inh,MITF TRPM1 inh,Wnt act,DNA binding
Cc1cc(C)c2sc(NNC(=O)c3ccc(S(=O)(=O)N4CCc5ccccc5C4)cc3)nc2c1,99*,54*,-72,-44,72*,-6,-5%
CO[C@H]1CN(C)C(=O)c2ccc(NC(=O)C3CCCC3)cc2OC[C@H](C)N(C(C)=O)C[C@H]1C,5,1,nt,0,nt,nt,nt
CN(C)NC(=S)Nc1cccc(C(F)(F)F)c1,8,3,-3,-9,6,0,nt
COc1ccc(-n2nc(C(=O)NCC(=O)N3CCN(c4ccccc4OC)CC3)c3ccccc3c2=O)cc1OC,0,-19,34,17,-34,4,nt
c1ccc(Nc2nnc(-c3ccc4c(c3)OCO4)o2)cc1,48,79*,nt,nt,nt,-2,3%
Cc1ccc(NC(=O)CC(NC(=O)c2ccccc2Cl)c2ccccc2)nc1 (stereo not drawn),-7,-7,3,-5,-4,-4,nt
N#C[C@H]1[C@H](c2ccc(C#Cc3ccccc3F)cc2)[C@@H](CO)N1C(=O)C1CCCCC1,59,66*,nt,-18,nt,nt,-14%[60 µM]
COc1ccc(CC(N)c2csc(NC(=O)Nc3cccc(C(F)(F)F)c3)n2)cc1 (stereo not drawn),-3,53*,nt,-2,nt,-3,-4%
N#C/C(=C\c1ccc(Oc2ccc(C(F)(F)F)cc2[N+](=O)[O-])cc1)c1nc2ccccc2[nH]1,nt,nt,3,nt,0,nt,nt
Cc1ccccc1CN(C)C[C@H]1OCc2cn(nn2)CCCC(=O)N([C@@H](C)CO)C[C@@H]1C,-9,0,nt,4,nt,nt,nt
c1ccc2c(c1)CCN(c1nc3cc4c(cc3s1)OCO4)C2,-93,nt,nt,-25,-35,nt,nt
C[C@H](CO)N1C[C@H](C)[C@@H](CN(C)Cc2cccnc2)Oc2ncc(-c3ccccc3)cc2C1=O,nt,-4,nt,2,nt,nt,nt
COc1ccc(NC(=O)Nc2ccc3c(c2)C(=O)N([C@@H](C)CO)C[C@H](C)[C@H](CN(C)C(=O)c2ccccc2)OCCCC[C@H](C)O3)cc1,10,2,nt,-4,nt,nt,nt
C=C1C(=O)OC2C1CCC(C)C1C=CC(=O)C12C (stereo not drawn),75*,56*,-68,-19,69*,-7,7%
CCOc1ccc(C(=O)/C=C/c2ccc(OC)c(OC)c2)cc1,7,10,5,nt,-6,-2,nt
O=C(/C=C/c1cc(Br)ccc1O)c1ccco1,13,59*,-50,nt,51,-19,-17%
CCC(=O)N1CC(=O)N2[C@H](CO)[C@H](c3ccc(C#Cc4cccc(OC)c4)cc3)[C@H]2C1,-25,-8,nt,nt,nt,nt,nt
CN(C)c1ccc(-c2ccnc3c2CC(C)(C(=O)NCc2ccco2)O3)cc1 (stereo not drawn),-11,64*,nt,10,nt,-1,3%
Cc1ccccc1-c1cnc2c(c1)C(=O)N([C@@H](C)CO)C[C@H](C)[C@@H](CN(C)C(=O)CN(C)C)O2,nt,-7,nt,-4,nt,nt,nt
CCOC(=O)C1CCN(C(=O)c2cc3cc4ccc(C)cc4nc3o2)CC1,-42,-3,15,12,-14,26,nt
O=C(C[C@@H]1C[C@H]2c3cc(NC(=O)CC4CC4)ccc3O[C@H]2[C@H](CO)O1)NCc1ccccc1F,nt,56*,nt,7,nt,nt,-4%

# Source: PubChem
